# Source: PubChem BioAssay (National Center for Advancing Translational Sciences (NCATS))
# TRPML1 blocker: inhibitors of human TRPML1 channel; activity change, negative = inhibition, % (concentration not given with the values); Q9GZU1; TRPML1-inducible cells, Ca2+ dye fluorescence, FDSS; active compounds read low; inhibition of EC80 agonist-evoked calcium signal; 390,000 compounds, 0.02% hits; in the data active = activity change below about -50%; inconclusive = between about -30% and that limit;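 note: stimulus is agonist 54-4 at its EC80 concentration; % is set by controls: 0 for no effect and ±100 for the full control effect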
#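 Tet-induced TRPML1-DL cells loaded with Ca8 no-wash calcium dye were read kinetically on FDSS. Compound addition was followed by EC80 agonist 54-4 (4 uM final); inhibition was read over 110 s.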
# TSG101-PTAP inh: blocks PTAP/TSG101 interaction to inhibit HIV-1 budding | Q99816 | Fluorescence polarization, FITC-PTAP peptide / Tsg101 binding | Potency, µM (doses to about 115 µM), for inactives: top-dose activity change, negative = inhibition, actives largely listed as inhibitors | 340,000 tested, under 10 active; active = well fitted inhibition curve with a large enough effect in the main read-out, with a control signal flat, not every such curve was filed as active; inconclusive = small, poorly fitted or top-dose-only effect, or effect the other way, or a change in a side signal; inactive = no such curve, though single readings can be large or run the other way; note: potency is the fitted concentration of half-maximal effect; % of control where 0% means no effect
#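 Fluorescence anisotropy tracks displacement of a FITC-tagged PTAP peptide (50 nM) from the Tsg101 binding domain (10 uM), following a 20 min room-temperature incubation at pH 7.5.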
# TRPML1 agonist: activates the human TRPML1 channel; AID 624414; activation, % (concentration not given with the values); Q9GZU1; TRPML1-expressing cells, Ca2+ dye fluorescence, FDSS; 410,000 compounds, 0.12% hits; note: 0% is about no effect
#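 Tet-induced TRPML1-DL cells, 1,500 per well, cultured overnight, were loaded with a no-wash Ca2+ dye for 45–90 min. Calcium fluorescence was recorded on the FDSS for 110 s after compound addition, before the EC80 agonist (4 uM 54-4) was added.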
# IL2 activator: IL-2 activation; AID 652025; 360,000 compounds, 0.065% hits; activation, % (series mostly up to about 46 µM); IL-2 activation reporter assay, cell-based qHTS; stimulated with anti-CD3/CD4/CD28 beads; in transgenic mouse T cells; note: 0% is about no effect
#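 Screening format: compound pinned onto unstimulated transgenic mouse T cells, 60 min incubation, then anti-CD3/anti-CD4/anti-CD28 bead stimulation for 18 hours at 37 degrees C, followed by EGFP and DsRed detection.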
# BRCA1 expr up: increases BRCA1 expression. 380,000 compounds, 1.1% hits. AID 624202. MCF7-BRCA1-FFLuc reporter, luminescence, 48 h; response scale: scaled: vehicle 0%, 10 µM genistein 100%. Potency, µM (highest dose often 46.1 µM), for inactives: at the highest dose activation, most hits filed as activators; active = well fitted activation curve with a large enough effect; inconclusive = small, poorly fitted or top-dose-only effect; inactive = no such curve, though single readings can be large or run the other way; note: potency is the fitted concentration of half-maximal effect; nearly all actives have a fitted effect of over 80% in size
#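 Compounds are tested at multiple concentrations on MCF7 BRCA1-luciferase reporter cells seeded at 2000 per well; after 48 h, a single luminescence end-point is taken and curves fitted to the normalized data.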
# PKM2 act: PKM2 (human) enzyme activation | P14618 | purified PKM2, Kinase-Glo ATP luminescence, activation; response scale: 0% is enzyme alone, no compound | Potency, µM (highest dose often 57.5 µM), for inactives: at the highest dose activation, hits mostly activators | 260,000 compounds, 0.34% hits | AID 1631; active = well fitted activation curve with a large enough effect; inconclusive = small, poorly fitted or top-dose-only effect; inactive = no such curve, though single readings can be large or run the other way; note: potency is the fitted concentration of half-maximal effect; % is set by controls: 0 for no effect and ±100 for the full control effect; nearly all actives have a fitted effect of over 55% in size
# Target sequence (P14618 whole entry, looked up): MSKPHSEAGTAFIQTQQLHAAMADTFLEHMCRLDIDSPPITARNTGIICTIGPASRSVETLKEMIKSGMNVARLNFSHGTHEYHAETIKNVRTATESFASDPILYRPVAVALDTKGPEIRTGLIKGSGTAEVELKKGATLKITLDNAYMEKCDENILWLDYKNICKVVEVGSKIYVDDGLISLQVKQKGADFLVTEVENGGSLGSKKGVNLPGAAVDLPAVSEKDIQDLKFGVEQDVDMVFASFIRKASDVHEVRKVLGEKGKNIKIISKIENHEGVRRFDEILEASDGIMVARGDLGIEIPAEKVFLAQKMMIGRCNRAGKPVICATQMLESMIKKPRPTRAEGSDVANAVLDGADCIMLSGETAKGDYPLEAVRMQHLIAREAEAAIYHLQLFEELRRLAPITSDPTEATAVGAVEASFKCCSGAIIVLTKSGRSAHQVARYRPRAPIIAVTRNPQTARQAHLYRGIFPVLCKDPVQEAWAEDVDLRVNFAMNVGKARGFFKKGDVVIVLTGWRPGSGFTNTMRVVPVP
#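 ATP formation by purified human PK-M2, quantified via coupled luciferase luminescence after 1 h at room temperature with 0.1 mM ADP and 0.5 mM PEP final.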
# Active calls of the source: *; ? = inconclusive; nt = no result given; [ ] = remark or other dose. A selection: hits, their analogues and other compounds. The true share with any hit is near 1.3%. Cut-off read from the data, not from the text of the source, unless noted: active = activation above about 50%; inconclusive = mostly about 30% to 49%; inactive = weaker than that.
SMILES,TRPML1 blocker,TSG101-PTAP inh,TRPML1 agonist,IL2 activator,BRCA1 expr up,PKM2 act
COc1ccccc1NC(=O)C(C)OC(=O)C1CC(=O)N(c2ccc3c(c2)OCCO3)C1 (stereo not given),9,28µM*,1,1,19%,-8%
COc1ccc(Cc2c(-c3ccc(F)cc3)nc3ccc(Br)cn23)c(C)c1,29,nt,0,0,8.9µM*,nt
Nc1c(Cl)cc(C=O)cc1Cl,nt,nt,0,nt,11%,nt
O=C(CSc1ccccn1)Nc1ccc2c(c1)OCO2,16,-2%,0,-1,72%,0%
Cc1ccc(C)c(OCc2cc(C(=O)N3CCN(c4ccccc4)CC3)no2)c1,-3,-1%,1,-2,7.1µM*,-3%
CC(C)Cc1nc(N2CCN(C(=O)c3ccco3)CC2)c(C#N)c2c1CCC2,13,-6%,0,0,-34%,22µM*
COc1ccc2cc(-c3ccccc3)c(=O)oc2c1,-12,-6%,0,-1,?,-3%[0.46 µM]
CCN1CCN(C2=CC3=CC(=C(C#N)C#N)CCC3CC2)CC1 (stereo not given),-7,?,96*,1,-25%,0%
O=C(CSc1nncs1)N1CCN(S(=O)(=O)c2ccccc2)CC1,13,-3%,-1,0,-6%,26%
CC(C)Oc1cccc(-c2cc(C(=O)NN3CCOCC3)c3ccccc3n2)c1,15,-5%,0,-5,-3%,0%
O=C1C(NS(=O)(=O)c2ccc(Br)cc2)=C(N2CCCCC2)C(=O)c2ccccc21,-19,-12%,76*,0,8%,nt
O=C(O)C=C1CCN(c2ncc(C(F)(F)F)cc2Cl)CC1,21,-2%,4,-3,11µM*,-1%
CCCS/C(N)=N/N=C/c1cc(C)ccc1O,13,-2%,-1,0,?,-4%
Cc1ccccc1NC(=O)CSc1nc2ccccc2o1,0,-9%,-1,-2,13µM*,6%
CC[n+]1c(/C=C/C=C/N(C(C)=O)c2ccccc2)sc2cc(OC)ccc21,-11,?,17,55*,-84%,3%
O=C(NC(=S)Nc1nc2c(s1)CCCC2)c1ccccc1,3,-9%,0,1,28%,-5%
CCc1ccc(NC(=O)Cn2ncc3c4ccccc4n(C)c3c2=O)cc1,-5,1%,1,-1,-28%,1%
Cc1[nH]c(=O)[nH]c(=O)c1S(=O)(=O)Nc1cccc(Cl)c1C,-7,nt,0,nt,3%,nt
Cc1cc(C)nc(SCC(=O)N2CCc3ccccc32)n1,3,1%,0,-2,5.6µM*,nt
CCC[n+]1c(/C=C/c2c(OC)cc(OC)cc2OC)ccc2ccccc21,nt,nt,8,nt,-2%,nt
COc1ccc(NC(=O)Nc2nc(C)cc(C)n2)c(OC)c1,-9,-12%,0,1,-39%,-5%
Cc1cc(C)c2c(CN(C)Cc3ccccc3)cc(=O)oc2c1,nt,nt,0,0,13µM*,nt
CCOC(=O)c1oc2ccc(CNCCO)c(Cl)c2c1C,14,-7%,0,-3,11µM*,-2%
O=C(NC(=S)Nc1ccccc1)c1cccs1,14,-4%,1,0,5.6µM*,3%
Cc1ccc(NC(=O)C2CCCN(S(=O)(=O)c3c(C)n[nH]c3C)C2)c(C)c1 (stereo not given),31,nt,-1,nt,12%,nt
SMILES,TRPML1 blocker,TSG101-PTAP inh,TRPML1 agonist,IL2 activator,BRCA1 expr up,PKM2 act
CCC(=O)Nc1ccc(NC(=O)c2cccc(OC)c2)nc1,1,-7%,0,-1,11µM*,-16%
Cc1ccc2nc(-c3ccc(C)o3)c(Nc3ccc(Cl)cc3)n2c1,nt,nt,-1,nt,0%,nt
CC(=O)Nc1ccc(C(=O)COC(=O)c2c(C)noc2C)c(F)c1,8,2%,-1,-3,-5%,nt
O=C(NCc1ccc2c(c1)OCO2)c1ccc(S(=O)(=O)N2CCCCC2)cc1,-5,-6%,0,-1,-8%[1.84 µM],0%
C/C(=N\NC(=O)c1cccs1)c1ccc(C(=O)O)s1,16,-4%,0,-2,14µM*,-1%
O=C(Nc1cccc(Cl)c1)N1CCC(CN2CCOCC2)CC1,9,nt,0,nt,nt,nt
O=c1oc2c(CN3CCOCC3)c(O)ccc2c2ccccc12,3,0%,-1,0,14µM*,-5%
Ic1ccc(Nc2nc(NCCN3CCOCC3)nc(N3CCCC3)n2)cc1,nt,nt,-1,nt,-33%,nt
O=c1c(S(=O)(=O)c2ccccc2)cn(Cc2cccc(F)c2)c2cc(N3CCCC3)c(F)cc12,6,nt,0,nt,nt,nt
O=C(NCc1cccs1)C1CCN(S(=O)(=O)c2cccs2)CC1,-25,-3%,0,-2,2%,16µM*
CCOc1ccccc1NC(=O)CSc1nnc2[nH]c(=O)cc(-c3ccccc3)n12,4,nt,4,nt,nt,nt
CCN(CC)C(=O)CCc1nnc(Cc2cccc(C(F)(F)F)c2)o1,12,-2%,0,0,10µM*,1%
Cc1ccc(CSc2nnc(-c3ccc4c(c3)OCO4)o2)cc1,-22,0%,2,1,?,2%
COC(=O)[C@@H](NC(=O)Nc1ccc(C(C)=O)cc1)C(C)C,2,-2%,0,0,1%,-6%
COc1cccc(NC(=O)CN(C)CC(=O)Nc2ccc(Cl)cc2[N+](=O)[O-])c1,4,-5%,1,-4,3%,3.2µM*
COc1ccc(C(=O)Cc2nnc(C)s2)c(OC)c1,-4,1%,0,0,11µM*,8%
CN(c1nc(-c2ccc(Br)cc2)cs1)C1CCS(=O)(=O)C1 (stereo not given),4,-1%,-1,0,11µM*,nt
CC1(C)CC(NCCN2CCN(C3=CC(=C(C#N)C#N)CC(C)(C)C3)CC2)=CC(=C(C#N)C#N)C1,17,0%,1,0,-40%,1%
O=C(NC(=S)Nc1ncccn1)c1ccc(F)cc1,42,-2%,0,0,?,nt
CS(=O)c1ccccc1-c1nc(-c2ccc(Cl)cc2)no1 (stereo not given),10,-1%,3,1,11µM*,3%
c1ccc(OCc2cc(-c3ccccc3)no2)cc1,-14,-2%,1,0,5µM*,-1%
COc1cccc(-c2nnc(-c3ccc(C(F)(F)F)cc3)o2)c1,18,-1%,1,-5,13µM*,-2%
CC(Oc1ccccc1)C(=O)N[C@@H]1C(=O)N2C(C(=O)O)C(C)(C)S[C@H]12 (stereo not given in full),nt,nt,0,nt,nt,nt
Cc1ccc(NC(=O)CCc2c(C)nn(-c3ccc(N4CCCCC4)nn3)c2C)cc1F,-2,-5%,1,-4,3.2µM*,nt
O=C(COc1ccc(F)cc1)Nc1nc2c(s1)CCCC2,14,-3%,0,0,13µM*,9%
Cn1c(C(=O)NCc2cccc(Cl)c2)cc2oc3ccccc3c21,4,nt,-1,nt,44%,nt
